# Compounds with a hit are over-represented: about 1.6% of the library has one in this group of screens.
# KCNQ2 inh: inhibitors of rat KCNQ2 potassium channel | CHO-K1 KCNQ2, FluxOR thallium flux, 20 min; active compounds read low | 310,000 tested, 1.1% active | B-score at 10 µM | O88943;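 active = fluorescence ratio B-score at most minus 3 library SDs, with starting brightness B-score within 2 library SDs, cut at about -5.5 in these data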
# KCNQ2 enhance: enhances the rat KCNQ2 potassium channel; O88943; CHO-K1 KCNQ2, FluxOR thallium flux fluorescence; active compounds read high; B-score at 10 µM; 310,000 tested, 0.54% active;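 active = fluorescence ratio B-score at least 3 SD of library B-scores, with initial fluorescence B-score within 3 of them, cut at about 5.3 in these data; same plate scores as AID 2156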;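 note: B-score of peak minus minimum over baseline fluorescence ratio after K+ and Tl+ stimulus; positive B-score means potentiation of KCNQ2 with more thallium influx and brighter signal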
# * = called active by the depositor; i = inactive; . = no result shown.
SMILES,KCNQ2 inh,KCNQ2 enhance
CC(C)(C)NC(=O)C(=O)NNC(=O)c1ccc(C(C)(C)C)cc1,i,12*
CCOC(=O)CNC(=O)N1CCCC(C(=O)c2cccc(Cl)c2)C1 (stereo not given),i,0.32
O=C(COc1ccc2cc(-c3ccccc3)c(=O)oc2c1)NCC1CCC(C(=O)O)CC1 (stereo not given),i,1.4
O=C(N/N=C/c1ccc(-c2ccc(Cl)c(C(=O)O)c2)o1)c1cc2c(ccc3ccccc32)o1,i,5.4*
COC(=O)c1ccc(COC(=O)CNC(=O)c2cccs2)cc1,i,.
CCCn1c(=O)c(C(=O)NCCc2ccc(OC)c(OC)c2)c(O)c2ccccc21,-6.2*,-6.2
C/C(=N\Nc1ccc([N+](=O)[O-])cc1)c1ccc(N)cc1,i,.
FC(F)(F)c1nnc(Nc2ccc(Cl)cc2)s1,i,3.1
CCOC(=O)C1(CCOc2ccccc2)CCN(Cc2ccc(O)cc2)CC1,i,1.6
Cc1ccccc1OCC(=O)Nc1ccc(C)c(S(=O)(=O)N2CCCCCC2)c1,-6.1*,-6.1
Cc1onc(-c2c(Cl)cccc2Cl)c1C(=O)NCCc1ccncc1,i,.
COc1cc(CCN2C(=O)c3cccc4cccc(c34)C2=O)c(S(=O)(=O)N2CCC(C)CC2)cc1OC,-6.7*,-6.7
CSc1nc2ccc3nc(NC(=O)c4ccc(C)cc4)sc3c2s1,i,0.66
Cc1ccc(-c2csc(NC(=S)NC(=O)c3cccs3)n2)cc1,i,3.8
CCCCc1nc(SCCOC)c2c(=O)n(C)c(=O)n(C)c2n1,i,2
CN(C)CCCNS(=O)(=O)c1ccc(N2CCC(c3ccc(Cl)cc3)=N2)cc1,-5.9*,-5.9
S=c1nc(-c2ccccc2)[nH]n1-c1ccccc1,i,18*
C/C(=C\C(=S)Nc1ccccc1)Nc1cccc2ccccc12,i,.
CC1C(=O)C(C)C(c2ccc(Br)cc2)NC1c1ccc(Br)cc1 (stereo not given),-6.3*,-6.3
CC1(C)CC2CC(C)(CN2C(=S)NC(=O)c2ccccc2Cl)C1 (stereo not given),i,10*
CC(NC(=O)CCCCCN1C(=O)c2ccccc2C1=O)c1ccc2c(c1)CCCC2 (stereo not given),i,4.2
CC1=NN(C(=O)c2cccnc2)C(O)(C(F)(F)F)C1 (stereo not given),i,11*
COc1ccc(C2CCCN2C(=S)Nc2ccc(C)cc2Cl)cc1OC (stereo not given),i,.
O=C(O)c1ccc(OCC(F)(F)F)nc1,i,.
Cc1cc(C)nc(SCC(=O)N2CCc3ccccc32)n1,i,.
SMILES,KCNQ2 inh,KCNQ2 enhance
COC(=O)c1cn(NC(=O)Cc2cccc(OC)c2)c(=O)c2ccccc12,i,7.2*
Cc1ccc(N(Cc2ccco2)C(=O)c2ccc(N3CCCCC3)c([N+](=O)[O-])c2)cc1,-7.1*,-7.1
O=C(O)c1cc(NN=Nc2cccc([N+](=O)[O-])c2)cc([N+](=O)[O-])c1,i,2.6
Cc1nc2nc(SCC(=O)c3ccc([N+](=O)[O-])cc3)[nH]c2cc1Br,i,0.29
CN1/C(=C\C(=O)COC(=O)c2ccc(O)c(O)c2)C(C)(C)c2ccccc21,-6.5*,-6.5
CC1CCN(c2ccc(C(=O)O)cc2NS(=O)(=O)c2ccc(Br)cc2)CC1,i,.
CN(CC(=O)NC(=O)NC(C)(C)C)CC(=O)Nc1ccccc1Cl,i,2.7
O=C(CCN1CCc2ccccc2CC1)c1ccc2c(c1)OCCO2,-5.8*,-5.8
COc1ccc(-c2cc(C(=O)Nc3cc(C)on3)c3ccccc3n2)c(OC)c1,i,.
CCOC(=O)c1sc(NC(=O)Cc2c(F)cccc2Cl)nc1C,i,.
COc1ccccc1CCC(=O)N(C)C1CCCN(Cc2ccccc2F)C1 (stereo not given),i,.
CNS(=O)(=O)c1cccc(C(=O)OCC(=O)/C=C2/N(C)c3ccccc3C2(C)C)c1,i,1.3
Cc1cc(=O)c2cc(Br)ccc2[nH]1,i,.
CCCCCC(=O)Nc1ccc(C(=O)COC(=O)c2ccccn2)cc1,i,0.06
COCCC(=O)N1CCC(Oc2ccc(C(=O)N3CCCC(CCCO)C3)cc2)CC1 (stereo not given),i,.
O=C(/C=C/c1ccc(F)cc1)N1CCN(c2ccccn2)CC1,i,0.01
COc1cccc(NC(=O)c2cc3cccc(OC)c3o/c2=N\O)c1,-7.1*,-7.1
CC(=O)Nc1ccccc1OCC(=O)NC(C)c1ccccc1 (stereo not given),i,0.9
CCOP(=O)(OCC)C(Nc1ccccc1)c1ccccc1C(F)(F)F (stereo not given),i,.
CC(=O)c1cccc(NC(=O)c2ccccc2N(C)S(=O)(=O)c2ccc(C)cc2)c1,i,.
